# The supplement of paper PMC10127200
# Counter-ions that a name gives are not always drawn.
# Legend:
# Assay in all cases: Euclidean distance of Cell Painting phenotypic profile (signed KS, 77 features) to DMSO centroid (dimensionless distance); 5 or 10 uM (library dependent); higher = stronger phenotypic change vs DMSO (phenoactivity)
# Conditions in all cases: 48 h
# [1] = tested on: 786-O
# In short: (§1)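 Five cancer lines, together with a healthy fibroblast line, received library compounds for 48 h at a library-dependent 10 or 5 uM and 0.1% DMSO final. Harmony then derived 77 features from confocal 20X images (9 fields/well) of the stained cells, scoring each as a signed Kolmogorov-Smirnov statistic against same-plate vehicle wells. After plate-position correction, correlation weighting and replicate averaging at the top dose, phenoactivity was taken as each profile's Euclidean distance to the median vehicle profile.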
# [2] = tested on: A549
# In short: as §1
# [3] = tested on: DU145
# In short: as §1
# [4] = tested on: FB
# In short: as §1
# [5] = tested on: HEPG2
# In short: as §1
# [6] = tested on: OVCAR4
# In short: as §1
SMILES,Euclidean distance [1],Euclidean distance [2],Euclidean distance [3],Euclidean distance [4],Euclidean distance [5],Euclidean distance [6]
O=C(O)c1cc(-c2ccccc2)nc2ccccc12 [Cinchophen],1.16,1.12,1.3,1.12,1.47,0.992
N.N.O=C([O-])C[O-].[Pt+2] [Nedaplatin],3.19,2.86,4.02,3.24,2.92,2.99
CCCS(=O)(=O)Nc1ccc(F)c(C(=O)c2c[nH]c3ncc(-c4ccc(Cl)cc4)cc23)c1F [Vemurafenib (PLX4032. RG7204)],1.14,1.53,1.68,1.23,2.32,1.06
CCn1cc(-c2ccnc3[nH]c(-c4cccc(CN(C)C)c4)cc23)c(-c2ccc(NC(=O)N(C)C)cc2)n1,2.56,2.73,2.29,3.38,2.7,2.8
C/C=C(/C)C(=O)O[C@H]1[C@H](OC(C)=O)[C@@]2(CO)C(CC1(C)C)C1=CCC3[C@@]4(C)CCC(O[C@@H]5O[C@H](C(=O)O)[C@@H](O[C@@H]6O[C@H](CO)[C@@H](O)[C@H](O)[C@H]6O)[C@H](O)[C@H]5O[C@@H]5O[C@H](CO)[C@@H](O)[C@H](O)[C@H]5O)[C@](C)(CO)C4CC[C@@]3(C)[C@]1(C)C[C@H]2O.C/C=C(\C)C(=O)O[C@H]1[C@H](OC(C)=O)[C@@]2(CO)C(CC1(C)C)C1=CCC3[C@@]4(C)CCC(O[C@@H]5O[C@H](C(=O)O)[C@@H](O[C@@H]6O[C@H](CO)[C@@H](O)[C@H](O)[C@H]6O)[C@H](O)[C@H]5O[C@@H]5O[C@H](CO)[C@@H](O)[C@H](O)[C@H]5O)[C@](C)(CO)C4CC[C@@]3(C)[C@]1(C)C[C@H]2O (some centres undefined) [Escin],1.14,0.784,0.972,1.18,0.678,1.24
C=C(C)[C@@H]1CC[C@]2(C(=O)O)CC[C@]3(C)[C@H](CC[C@@H]4[C@@]5(C)CC[C@H](O)C(C)(C)[C@@H]5CC[C@]43C)[C@@H]12 [Betulinic acid],1,0.893,0.693,0.844,0.744,0.866
C=CC(=O)Nc1cccc(Sc2nc(Nc3ccc(N4CCN(C)CC4)cc3)ncc2Cl)c1,2.96,3.04,2.04,3.82,3.02,2.64
Cc1c(Cl)cccc1Nc1ccccc1C(=O)O [Tolfenamic Acid],1.28,0.83,0.762,0.742,0.5,1.19
Cc1ccc(NC(=O)c2ccc(CN3CCN(C)CC3)cc2)cc1Nc1nc(-c2cccnc2)cs1 [Masitinib (AB1010)],2.6,2.76,2.65,3.16,2.4,2.08
Cc1c(OCC(F)(F)F)ccnc1C[S@@+]([O-])c1nc2ccccc2[nH]1 [Dexlansoprazole],0.708,0.614,0.925,1.52,0.629,1.1
CS(=O)(=O)c1ccc([C@@H](O)[C@@H](CF)NC(=O)C(Cl)Cl)cc1 [Florfenicol],1.1,0.738,0.807,1.12,0.739,0.76
OCc1ccc(Cl)cc1Cl [2.4-dichlorobenzyl alcohol],0.68,0.36,1.13,0.663,0.329,1.56
C=CCOc1ccccc1OCC(O)CNC(C)C (centres undefined) [Oxprenolol HCl],0.863,0.819,1.56,1.21,0.783,0.994
CC(C)OC(=O)[C@H](C)N[P@](=O)(OC[C@H]1O[C@@H](n2ccc(=O)[nH]c2=O)[C@](C)(F)[C@@H]1O)Oc1ccccc1 [Sofosbuvir (PSI-7977. GS-7977)],1.34,0.693,1.07,0.694,0.59,1.01
CN(C)CC(=O)Nc1ccc2[nH]c(=O)c3ccccc3c2c1,1.25,1.08,0.921,1.3,1.34,1.07
Nc1[nH]cnc2ncnc1-2 [Adenine sulfate],1.69,0.409,1.17,0.763,0.765,0.878
CN(C)C/C=C/C(=O)Nc1cc2c(Nc3ccc(F)c(Cl)c3)ncnc2cc1O[C@H]1CCOC1 [Afatinib (BIBW2992) Dimaleate],4.65,3.63,5.93,5.45,4.62,4.49
CCc1nn(CCCN2CCN(c3cccc(Cl)c3)CC2)c(=O)n1CCOc1ccccc1 [Nefazodone hydrochloride],1.29,1.42,1.27,1.04,1.67,0.618
COc1cc2nccc(Oc3ccc(NC(=O)C4(C(=O)Nc5ccc(F)cc5)CC4)cc3)c2cc1OC,2.21,2.82,1.36,3.32,2.4,3.08
CC(COc1ccccc1Cc1ccccc1)N1CCCCC1 (centres undefined) [Benproperine phosphate],1.67,1.63,1.72,1.18,1.58,1.42

SMILES,Euclidean distance [1],Euclidean distance [2],Euclidean distance [3],Euclidean distance [4],Euclidean distance [5],Euclidean distance [6]
O=C1OC(c2ccc(O)cc2)(c2ccc(O)cc2)c2ccccc21 [Phenolphthalein],1.6,0.655,1.35,0.979,0.6,1.49
CC(C)(O)CNc1nc(Nc2ccnc(C(F)(F)F)c2)nc(-c2cccc(C(F)(F)F)n2)n1 [Enasidenib (AG-221)],1.17,0.727,1.69,1.4,1.82,1
COC(=O)N[C@H](C(=O)N1CCC[C@H]1C(=O)Nc1ccc([C@@H]2CC[C@@H](c3ccc(NC(=O)[C@@H]4CCCN4C(=O)[C@@H](NC(=O)OC)C(C)C)cc3)N2c2ccc(C(C)(C)C)cc2)cc1)C(C)C [Ombitasvir (ABT-267)],1.9,1.76,1.29,1.1,1.24,1.26
C[C@H](CCC(=O)O)[C@H]1CC[C@H]2[C@@H]3[C@H](O)C[C@@H]4C[C@H](O)CC[C@]4(C)[C@H]3C[C@H](O)[C@]12C [Cholic acid],1.14,0.83,0.953,0.727,0.875,1.12
CCOc1cc(N)c(Cl)cc1C(=O)NCC1CN(Cc2ccc(F)cc2)CCO1 (centres undefined) [Mosapride],1.2,0.542,0.858,1.33,0.651,1.09
Cc1c(Nc2ncccc2C(=O)O)cccc1C(F)(F)F [Flunixin Meglumin],1.03,0.853,0.874,0.516,1.42,1.88
CCOC(=O)Nc1cc(-c2ccc(C)c(NS(C)(=O)=O)c2)nn2c(C)nnc12 [Bromosporine],3.34,2.36,2.42,4.35,1.13,2.35
Oc1cc(O)c2c(c1)O[C@H](c1ccc(O)c(O)c1)[C@H](O)C2 [(-)Epicatechin],1.1,0.627,0.705,1.15,0.982,1.04
CCc1ccc(N(CC(C)C)S(=O)(=O)c2ccc(OCC3CCOCC3)c(CO)c2)cc1,1.56,1.56,1.9,1.05,0.857,1.66
C/C1=C2N=C(/C=C3N=C(/C(C)=C4\[N-]C(C(CC(N)=O)C4(C)CCC(=O)NCC(C)OP(=O)([O-])OC4C(CO)OC(n5cnc6cc(C)c(C)cc65)C4O)C4(C)N=C1C(CCC(N)=O)C4(C)CC(N)=O)C(CCC(N)=O)C\3(C)C)C(CCC(N)=O)C/2(C)CC(N)=O.[CH3-].[Co+3] (centres undefined) [Methylcobalamin],0.89,0.91,1.12,0.99,1.02,0.959
Cc1cc(C)cc(OCC2CNC(=O)O2)c1 (centres undefined) [Metaxalone],0.96,0.856,0.745,0.753,0.417,1.15
CCCCNc1cc(C(=O)O)cc(S(N)(=O)=O)c1Oc1ccccc1 [Bumetanide],1.24,1.15,1.04,1.5,1.38,1.64
CO[C@@]1(NC(=O)Cc2cccs2)C(=O)N2C(C(=O)O)=C(COC(N)=O)CS[C@@H]21 [Cefoxitin],0.82,0.39,0.617,0.482,0.307,1.03
COCCCOc1ccnc(C[S+]([O-])c2nc3ccccc3[nH]2)c1C (centres undefined) [Rebeprazole sodium],0.719,0.641,0.763,1.22,1.54,0.777
O=C(O)/C=C/c1ccc(Cn2ccnc2)cc1 [Ozagrel],1.04,0.773,1.51,0.921,0.736,1.43
Cc1c(CN2CCN(C(=O)[C@H](C)O)CC2)sc2c(N3CCOCC3)nc(-c3cnc(N)nc3)nc12,4.15,2.91,1.8,4.11,3.04,3.09
NCCS [2-Aminoethanethiol],1.12,0.781,1.46,0.594,0.508,1.1
CCOC(=O)O[C@]1(C(=O)OCCl)CC[C@H]2[C@@H]3CCC4=CC(=O)C=C[C@]4(C)[C@H]3[C@@H](O)C[C@@]21C [Loteprednol etabonate],1.18,2.23,1.71,1.66,0.658,1.81
Cc1cc(Nc2ncc(Cl)c(Nc3ccccc3S(=O)(=O)C(C)C)n2)c(OC(C)C)cc1C1CCNCC1 [Ceritinib (LDK378)],6.15,4.94,7.35,6.34,4.96,5.69
